From PubChem BioAssay (NCI)
Compounds without any hit were thinned out: in the full panel of roughly 79,000, 15% have a hit. Cut-off read from the data, not from the text of the source: active = growth inhibition above about 70%; inactive = the rest.

What was measured:
[1] = NCI Yeast Anticancer Drug Screen. Data for the rad50 strain (AID 155);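 note: 0% = growth of vehicle-only cultures of the same strain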; settings: S. cerevisiae rad50 strain growth inhibition, active compounds read high; at 50.0 µM unless noted
How it was run: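 DNA repair mutant yeast, compound exposure, growth read-out; inhibition is taken relative to vehicle.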

[2] = NCI Yeast Anticancer Drug Screen. Data for the mec2-1 strain (AID 157); settings: S. cerevisiae mec2-1 strain, active compounds read high; at 50.0 µM unless noted
How it was run: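 mec2-1 yeast strain, carrying an alteration in DNA damage repair or cell cycle control, was exposed to compounds; growth inhibition was measured relative to vehicle-treated controls.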

[3] = NCI Yeast Anticancer Drug Screen. Data for the sgs1 mgt1 strain (AID 161);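 note: 0% = growth of cultures given vehicle only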; settings: S. cerevisiae sgs1 mgt1 strain, active compounds read high; at 50.0 µM unless noted
How it was run: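 Yeast cells carrying a defined DNA-repair defect were exposed to test compounds. Growth inhibition was measured relative to vehicle-treated controls.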

[4] = NCI Yeast Anticancer Drug Screen. Data for the cln2 rad14 strain (AID 165);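 note: 0% = growth equal to vehicle treated cultures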; settings: S. cerevisiae cln2 rad14 strain, active compounds read high; at 50.0 µM unless noted
How it was run: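 Yeast carrying cln2 and rad14 alterations (cell cycle control and DNA damage repair) were exposed to compounds. Growth inhibition was measured against vehicle-treated controls.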

[5] = NCI Yeast Anticancer Drug Screen. Data for the bub3 strain (AID 167); settings: S. cerevisiae bub3 mutant strain, active compounds read high; at 50.0 µM unless noted
How it was run: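 In this screen, a yeast mutant lacking normal mitotic checkpoint function is challenged with compound. Relative growth versus vehicle gives the inhibition value.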

[6] = NCI Yeast Anticancer Drug Screen. Data for the mlh1 rad18 strain (AID 175); settings: S. cerevisiae mlh1 rad18 strain growth inhibition, active compounds read high; at 50.0 µM unless noted
How it was run: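 Growth inhibition of the yeast strain was measured after compound exposure and expressed relative to vehicle-treated controls. The strain carries defined defects in DNA damage repair.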

Measured: growth inhibition

COc1ccc(C2=C(Cl)c3cc(OC)c(OC)cc3C2Cl)cc1 (stereo unspecified)
inactive: [1] 14.8% | [2] 22.6% | [3] 21.2% | [4] 11.8% | [5] -0.45% | [6] -41.6%

O=C1NC(=O)c2c(O)cccc21
inactive: [1] 38.5% | [2] 23.6% | [3] 21.1% | [4] 18.2% | [5] 13.4% | [6] 27.9%

CCCCN1CCC(N)=NC1=O
inactive: [1] 10.1% | [2] -24.9% | [3] -9.1% | [4] 9.2% | [5] -5.6% | [6] -4.15%

COC(=O)C(=O)C(C#N)c1ccccc1Cl (stereo unspecified)
inactive: [1] 3.45% | [2] -17.2% | [3] 0.35% | [4] 0.5% | [5] -5.75% | [6] 5.15%

CC(=O)CC(C[N+](=O)[O-])c1ccccc1 (stereo unspecified)
inactive: [1] -4.7% | [2] -0.8% | [3] -4.65% | [4] -28.5% | [5] -21.6% | [6] -6.9%

C[C@]12C=CC(=O)C=C1CC[C@@H]1[C@@H]2C(=O)C[C@@]2(C)[C@H]1CC[C@]2(O)C(=O)COC(=O)CSc1c2ccccc2nc2ccccc12
inactive: [1] 35.6% | [2] 5.8% | [3] 8.15% | [4] 24.8% | [5] -9.4% | [6] 19.3%

COC1OCC(N=[N+]=[N-])C(OS(C)(=O)=O)C1OS(C)(=O)=O (stereo unspecified)
inactive: [1] -1.65% | [2] -4.3% | [3] 6.85% | [4] -6.75% | [5] -16.4% | [6] -34.5%

CCOC(=O)c1ccc(O)c(NC(C)=O)c1
inactive: [1] -11.7% | [2] 18.1% | [3] 0.15% | [4] -42.5% | [5] 10% | [6] -7.15%

O=C(O)c1cccc2c(=O)c3ccccc3oc12
inactive: [1] -13.9% | [2] -39.8% | [3] -16.9% | [4] 8.25% | [5] -32.4% | [6] 0.85%

CC/C=C/C(=O)CC(O)(C(F)(F)F)C(F)(F)F
inactive: [1] -30.9% | [2] 9.1% | [3] 12.5% | [4] -20.9% | [5] -29.8% | [6] -20.8%

CCCCC(CCCC)C(=O)O
inactive: [1] -22.3% | [2] -9.65% | [3] -9.85% | [4] 50% | [5] 10.9% | [6] -9.3%

CC1=Nc2ccccc2S/C1=C(/C)NNS(=O)(=O)c1ccc(C)cc1
inactive: [1] 10.1% | [2] -0.05% | [3] 0.25% | [4] -6.3% | [5] 7.75% | [6] 18.1%

COc1ccc(/C(CC2OC(=O)c3ccccc32)=N\NC(=O)C[N+](C)(C)C)cc1 (stereo unspecified)
inactive: [1] 6.1% | [2] -10.8% | [3] 0.4% | [4] 7.55% | [5] 12.1% | [6] 8.5%

O=C(O)c1c(-c2nccc3ccccc23)[nH]c(-c2ccccc2)c1S(=O)(=O)O
inactive: [1] -23.1% | [2] 5.7% | [3] -18.9% | [4] -35.3% | [5] -24.4% | [6] 21.6%

CC/C(C)=N\NS(=O)(=O)c1ccc(NC(C)=O)cc1
inactive: [1] -5% | [2] -14.3% | [3] 18.1% | [4] 20.8% | [5] -33.5% | [6] -0.7%

Cc1cccc(C(=N)c2ccccc2Cc2cccc3ccccc23)c1C
inactive: [1] 51% | [2] 6.5% | [3] 66% | [4] 17.6% | [5] 68.5% | [6] 37.8%

O=C1C2CCC2C(=O)N1c1ccc2ccccc2c1 (stereo unspecified)
inactive: [1] -38.5% | [2] -1% | [3] 0.35% | [4] -17.9% | [5] 12.6% | [6] 6.75%

CC(O)C(=O)OCCOc1ccc(Cl)cc1Cl (stereo unspecified)
inactive: [1] 7.75% | [2] 10.3% | [3] 27.3% | [4] -38.1% | [5] 31.3% | [6] 28.2%

COC1OC2COC(C)(C)OC2C2OC(C)(C)OC12 (stereo unspecified)
inactive: [1] 1.15% | [2] 5.35% | [3] 6.45% | [4] -6.25% | [5] -18.4% | [6] 16.3%

CC(C)=CCCC(C)CCO (stereo unspecified)
inactive: [1] -5.1% | [2] -4.75% | [3] -15.4% | [4] 16.4% | [5] -16.6% | [6] 3.25%

CCC(=O)CC(=O)CCC(=O)Nc1ccc(Cl)cc1C
inactive: [1] -72.2% | [2] -15.4% | [3] -11.6% | [4] -55.2% | [5] -12.4% | [6] -9.55%

CCOC(=O)c1c(C)[nH]c(C(=O)CCN(C)C)c1C
inactive: [1] 7.35% | [2] 0.2% | [3] 17.4% | [4] -33.9% | [5] 2.1% | [6] 0.65%

O=C(O)C(F)(F)C(F)(F)C(F)(F)F
inactive: [1] 5.95% | [2] -2.3% | [3] -6.75% | [4] 14.6% | [5] 1.15% | [6] 3.25%

C/C(=C\C(=O)c1ccc(Sc2ccccc2)cc1)c1ccc(Sc2ccccc2)cc1
inactive: [1] 25.1% | [2] -4.85% | [3] 6.15% | [4] -17.6% | [5] 24.1% | [6] 21.2%

S=c1nc[nH]c2[nH]cc(Br)c12
inactive: [1] 11.6% | [2] -6.55% | [3] 2.5% | [4] -4.7% | [5] 3.75% | [6] 11.8%

CC(=O)c1oc2cc([N+](=O)[O-])c3ccccc3c2c1C
inactive: [1] 14.7% | [2] -8.55% | [3] 26.3% | [4] 11.6% | [5] -5.35% | [6] 40.1%

CC1CC(C)OC(C(Br)CBr)O1 (stereo unspecified)
inactive: [1] 5.05% | [2] -10.9% | [3] -4.8% | [4] 15% | [5] -13.9% | [6] 12.1%

CCC12CCCNC1c1c(n(C)c3ccccc13)C(C(=O)OC)C2 (stereo unspecified)
inactive: [1] 36.9% | [2] -2.9% | [3] 25% | [4] 25.6% | [5] -9.05% | [6] -20.7%

COC(=O)C1CC2(CCC1=O)Cc1ccccc1C2=O (stereo unspecified)
inactive: [1] -15.5% | [2] -3.45% | [3] 28.5% | [4] 1.3% | [5] -4.25% | [6] -16.4%

CS(=O)(=O)CS(C)(=O)=O
inactive: [1] 18.9% | [2] 6.15% | [3] 8.2% | [4] 14.5% | [5] 0.25% | [6] 27.9%

Cc1cc(OCC(=O)O)cc(C)c1C
inactive: [1] 1% | [2] -8.5% | [3] -15.1% | [4] -18.6% | [5] -4.55% | [6] -1.45%

C(CCC1CO1)CC1CO1 (stereo unspecified)
inactive: [1] 3.25% | [2] -21.1% | [3] -31.6% | [4] -27.2% | [5] -5.45% | [6] -22.8%

Clc1cccc(Cl)c1C1SCc2nc3cc4ccccc4cc3n21 (stereo unspecified)
inactive: [1] -1.8% | [2] -12.1% | [3] 24.9% | [4] -0.55% | [5] 14% | [6] 14%

CC(C)CCN
inactive: [1] 2.75% | [2] 8.9% | [3] -3.35% | [4] 19.1% | [5] 3.3% | [6] 30.2%

O=C1OCc2ccccc21
inactive: [1] 3.2% | [2] 7.8% | [3] 11.2% | [4] -26.7% | [5] -6.05% | [6] 3.15%

Nc1c(C(=O)O)ccc(O)c1O
inactive: [1] 28.9% | [2] 20.5% | [3] 32.2% | [4] 7.95% | [5] 0.95% | [6] 9.8%

CCC1=CCN(c2ccccn2)OC1c1ccc(OC)cc1 (stereo unspecified)
inactive: [1] 32.6% | [2] 13.7% | [3] 49.2% | [4] 22.3% | [5] 40.2% | [6] 24.1%

O=S(=O)(NCCN1CCNC1=S)c1ccc(Cl)c(Cl)c1
inactive: [1] -55.5% | [2] -12.7% | [3] -3.25% | [4] -16.7% | [5] -6.2% | [6] -6.6%

COc1ccc(Br)cc1C1OC(=O)c2c(OC)c(OC)cc([N+](=O)[O-])c21 (stereo unspecified)
inactive: [1] 33.9% | [2] 5.25% | [3] 20.5% | [4] 8.2% | [5] 2.3% | [6] 18.2%

CC[N+](CC)(CC)CCOc1nc(OCC[N+](CC)(CC)CC)nc(OCC[N+](CC)(CC)CC)n1
inactive: [1] 11.8% | [2] 11% | [3] 10.3% | [4] 9.1% | [5] 17.1% | [6] 35%

O=C1NC2OCC(O)C(O)C2O1 (stereo unspecified)
inactive: [1] 4.6% | [2] 10.1% | [3] -4.15% | [4] 12.4% | [5] 22.4% | [6] 6.45%
